40 molecules from the supplement of paper PMC10646978 can be followed below.

± gives the standard deviation.

For the first test, the system named is RAW-Dual (murine macrophage reporter line). Nature of the test: NF-kB reporter (SEAP) activity fold change vs agonist alone; higher = enhanced NF-kB activity. The settings on record: modulator concentration 10 µM; agonist: MPLA […]. The gist of the method: (§1)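 Compound reached 10 μM final in each well by pin transfer, onto RAW-Dual murine macrophage reporter cells seeded at 50 000 per well in 384-well plates. After 1 hour at 37 °C, the cells were stimulated overnight with a PRR agonist. SEAP in the supernatant was read with QUANTI-Blue at 620 nm absorbance for NF-κB, and Lucia luciferase was read with QUANTI-Luc luminescence for IRF. Each signal was turned into fold change against the mean agonist-only control on the same plate, and two replicate plates were averaged with propagated errors.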
In the case of `Nc1nc(=O)n([C@@H]2CS[C@H](CO)O2)cc1F`, the NF-kB reporter was 1.21 ± 0.073.

Turning to `C1=C(c2ccccc2)Nc2nnnn2C1c1ccccc1` (stereo not given), the NF-kB reporter was found to be 0.996 ± 0.097.

Turning to `CCN(Cc1ccncc1)C(=O)C(CO)c1ccccc1` (stereo not given), the NF-kB reporter came to 1.04 ± 0.071.

Take `CCN(CC)c1ccc(C=NNC(=O)c2ccc(O)cc2)c(O)c1`: the NF-kB reporter came to 5.86 ± 0.2.

Consider `CC(C(=O)O)c1ccc(C(=O)c2cccs2)cc1` (stereo not given), for which the NF-kB reporter came out at 0.995 ± 0.065.

Regarding `O=C(Oc1ccc2ccccc2c1)c1ccccc1`, the NF-kB reporter came out at 1.04 ± 0.066.

In the case of `CN1CCN(C(CNC(=O)c2ccccc2Br)c2ccc(F)cc2)CC1` (stereo not given), the NF-kB reporter came to 0.944 ± 0.13.

On to `O=C(O)CSCC(=O)NC1CCSC1=O` (stereo not given), for which the NF-kB reporter stood at 1.04 ± 0.12.

On to `COc1ccc(C2CC(=O)C(=Cc3c[nH]c4ccccc34)C(=O)C2)cc1` (stereo not given), for which the NF-kB reporter came to 0.905 ± 0.08.

Take `O=C(NC(=S)Nc1ccccc1C(F)(F)F)c1cccc(I)c1`: the NF-kB reporter was 0.9 ± 0.066.

Regarding `CC(=O)N1CCC(C(=O)NCc2cccnc2-c2cnn(C)c2)CC1`, the NF-kB reporter worked out at 0.903 ± 0.099.

For the molecule `Nc1cccc(O)c1`, the NF-kB reporter is 1.03 ± 0.023.

As to `Cc1cccc(C(=O)N2N=C(c3ccccc3)CC2(O)C(F)(F)F)c1` (stereo not given), the NF-kB reporter stood at 1.46 ± 0.087.

For `O=C(O[C@H]1C[C@H]2CC3C[C@@H](C1)N2CC3=O)c1c[nH]c2ccccc12`, the NF-kB reporter stood at 0.693 ± 0.03.

In the case of `CC1=NN(c2ccc(C(=O)O)cc2)C(=O)C1=Cc1ccc(-c2cc(C)c(C)cc2[N+](=O)[O-])o1`, the NF-kB reporter turned out to be 0.947 ± 0.073.

As to `Cl.Cl.Fc1ccc(C(c2ccc(F)cc2)N2CCN(CC=Cc3ccccc3)CC2)cc1`, the NF-kB reporter was 1.15 ± 0.029.

On to `Cc1ccc(C(=O)NC(=Cc2ccccc2)C(=O)NCCCn2ccnc2)cc1`, for which the NF-kB reporter came to 0.907 ± 0.083.

As for `Cc1cc(C(=O)N2CCC(Oc3cccc4cccnc34)CC2)n(C)n1`, the NF-kB reporter is 1.07 ± 0.081.

As for `COc1cc2ccc(=O)oc2cc1O`, the NF-kB reporter worked out at 0.892 ± 0.057.

As to `COc1ccc(C(=O)Nc2cc(C)nc3c(C)cc(C)cc23)cc1OC`, the NF-kB reporter worked out at 0.838 ± 0.055.

For `O=c1n(CCNS(=O)(=O)Cc2ccccc2)nc(C2CC2)n1-c1ccccc1`, the NF-kB reporter amounted to 1.1 ± 0.074.

Turning to `O=[N+]([O-])c1ccc(OCC(O)CN2CCN(c3ccccc3)CC2)cc1` (stereo not given), the NF-kB reporter was determined as 0.964 ± 0.086.

With `CCc1ccccc1Nc1nc(-c2sc(NC(C)=O)nc2C)cs1`, the NF-kB reporter is 0.582 ± 0.048.

With `COc1cc2c(cc1Cc1cccc(Cl)c1F)c(=O)c(C(=O)O)cn2[C@H](CO)C(C)C`, the NF-kB reporter was 1.25 ± 0.085.

Regarding `NC(=O)c1ncn(C2OC(CO)C(O)C2O)c1O` (stereo not given), the NF-kB reporter turned out to be 0.917 ± 0.1.

With `CCOC(=O)C1=C(C)NC(C)=C(C(=O)OC)C1c1ccc(C)cc1` (stereo not given), the NF-kB reporter turned out to be 1.2 ± 0.046.

With `CN1CCN(C2=C(Cl)C(=O)N(c3ccc(Cl)c(Cl)c3)C2=O)CC1`, the NF-kB reporter was found to be 0.759 ± 0.045.

Consider `CCC1(C)CC(CCN)(c2ccc(C)cc2)CCO1` (stereo not given), for which the NF-kB reporter stood at 0.992 ± 0.047.

Regarding `Cc1ccc(NC(Nc2ccc(C)cc2)=C(C(Cl)=C(Cl)Cl)[N+](=O)[O-])cc1`, the NF-kB reporter is 1.18 ± 0.36.

For `O=C(Nc1cc2c(cc1Cl)OCCO2)c1cc(Cl)ccc1O`, the NF-kB reporter came out at 0.969 ± 0.092.

For `Cl.O=C1Cc2cc(CCN3CCN(c4nsc5ccccc45)CC3)c(Cl)cc2N1`, the NF-kB reporter was found to be 0.85 ± 0.059.

For `O=S(=O)(c1ccc(F)cc1)N1CCC(c2nc3ccccc3[nH]2)CC1`, the NF-kB reporter stood at 1.03 ± 0.028.

Regarding `COc1ccc(C=NNc2nc(-c3ccccc3)cc(-c3ccc(Br)cc3)n2)c(OC)c1`, the NF-kB reporter amounted to 1.03 ± 0.12.

On to `CCc1nc(N)nc(N)c1-c1ccc(Cl)cc1`, for which the NF-kB reporter is 1.03 ± 0.054.

Turning to `Cc1c(F)cc(C(=O)NC2CC2)cc1-c1ccc(C(=O)NCC(C)(C)C)cn1`, the NF-kB reporter amounted to 1.01 ± 0.071.

Turning to `COC(=O)C1=C(C)NC(C)=C(C(=O)OC)C1c1ccccc1[N+](=O)[O-]`, the NF-kB reporter amounted to 1.82 ± 0.17.

With `O=c1[nH]c(=O)n([C@H]2C[C@H](O)[C@@H](CO)O2)cc1I`, the NF-kB reporter stood at 0.992 ± 0.044.

In the case of `O=[N+]([O-])c1ccc(C=Nc2sc3c(c2-c2nc4ccccc4s2)CCCC3)cc1`, the NF-kB reporter was 0.983 ± 0.057.

Regarding `COc1cc2nc(N3CCN(C(=O)C4COc5ccccc5O4)CC3)nc(N)c2cc1OC.CS(=O)(=O)O` (stereo not given), the NF-kB reporter is 1.2 ± 0.082.

On to `O=C(c1ccc(Cl)cc1)c1ccc(N2CCCCC2)c([N+](=O)[O-])c1`, for which the NF-kB reporter was 1.01 ± 0.097.

The test system is the same in a further test. Nature of the test: IRF reporter (Lucia luciferase) activity fold change vs agonist alone; higher = enhanced IRF activity. The conditions noted are these: modulator concentration 10 µM; agonist: 3'3'-cGAMP 10 ug/mL. Put shortly:
as §1
`Nc1nc(=O)n([C@@H]2CS[C@H](CO)O2)cc1F`: the IRF reporter turned out to be 0.62 ± 0.15.

In the case of `C1=C(c2ccccc2)Nc2nnnn2C1c1ccccc1` (stereo not given), the IRF reporter came to 0.949 ± 0.087.

For `CCN(Cc1ccncc1)C(=O)C(CO)c1ccccc1` (stereo not given), the IRF reporter is 0.972 ± 0.076.

Turning to `CCN(CC)c1ccc(C=NNC(=O)c2ccc(O)cc2)c(O)c1`, the IRF reporter was determined as 0.2 ± 0.0075.

Turning to `CC(C(=O)O)c1ccc(C(=O)c2cccs2)cc1` (stereo not given), the IRF reporter amounted to 0.97 ± 0.03.

As for `O=C(Oc1ccc2ccccc2c1)c1ccccc1`, the IRF reporter came out at 0.906 ± 0.06.

For `CN1CCN(C(CNC(=O)c2ccccc2Br)c2ccc(F)cc2)CC1` (stereo not given), the IRF reporter was found to be 1.03 ± 0.053.

As for `O=C(O)CSCC(=O)NC1CCSC1=O` (stereo not given), the IRF reporter was determined as 1.01 ± 0.06.

Turning to `COc1ccc(C2CC(=O)C(=Cc3c[nH]c4ccccc34)C(=O)C2)cc1` (stereo not given), the IRF reporter amounted to 0.76 ± 0.04.

Turning to `O=C(NC(=S)Nc1ccccc1C(F)(F)F)c1cccc(I)c1`, the IRF reporter amounted to 0.989 ± 0.025.

Consider `CC(=O)N1CCC(C(=O)NCc2cccnc2-c2cnn(C)c2)CC1`, for which the IRF reporter is 1.04 ± 0.095.

For `Nc1cccc(O)c1`, the IRF reporter amounted to 0.983 ± 0.09.

Turning to `Cc1cccc(C(=O)N2N=C(c3ccccc3)CC2(O)C(F)(F)F)c1` (stereo not given), the IRF reporter is 1.58 ± 0.049.

As to `O=C(O[C@H]1C[C@H]2CC3C[C@@H](C1)N2CC3=O)c1c[nH]c2ccccc12`, the IRF reporter is 0.92 ± 0.051.

With `CC1=NN(c2ccc(C(=O)O)cc2)C(=O)C1=Cc1ccc(-c2cc(C)c(C)cc2[N+](=O)[O-])o1`, the IRF reporter is 1 ± 0.066.

Regarding `Cl.Cl.Fc1ccc(C(c2ccc(F)cc2)N2CCN(CC=Cc3ccccc3)CC2)cc1`, the IRF reporter was found to be 0.956 ± 0.089.

Consider `Cc1ccc(C(=O)NC(=Cc2ccccc2)C(=O)NCCCn2ccnc2)cc1`, for which the IRF reporter was found to be 1.01 ± 0.045.

Regarding `Cc1cc(C(=O)N2CCC(Oc3cccc4cccnc34)CC2)n(C)n1`, the IRF reporter was 0.942 ± 0.035.

On to `COc1cc2ccc(=O)oc2cc1O`, for which the IRF reporter was found to be 0.909 ± 0.053.

As to `COc1ccc(C(=O)Nc2cc(C)nc3c(C)cc(C)cc23)cc1OC`, the IRF reporter was determined as 0.501 ± 0.038.

For the molecule `O=c1n(CCNS(=O)(=O)Cc2ccccc2)nc(C2CC2)n1-c1ccccc1`, the IRF reporter was 1.03 ± 0.063.

As to `O=[N+]([O-])c1ccc(OCC(O)CN2CCN(c3ccccc3)CC2)cc1` (stereo not given), the IRF reporter was found to be 0.982 ± 0.024.

For `CCc1ccccc1Nc1nc(-c2sc(NC(C)=O)nc2C)cs1`, the IRF reporter was found to be 0.778 ± 0.028.

Take `COc1cc2c(cc1Cc1cccc(Cl)c1F)c(=O)c(C(=O)O)cn2[C@H](CO)C(C)C`: the IRF reporter turned out to be 0.822 ± 0.026.

For the molecule `NC(=O)c1ncn(C2OC(CO)C(O)C2O)c1O` (stereo not given), the IRF reporter came to 1.04 ± 0.037.

Consider `CCOC(=O)C1=C(C)NC(C)=C(C(=O)OC)C1c1ccc(C)cc1` (stereo not given), for which the IRF reporter worked out at 0.815 ± 0.13.

Take `CN1CCN(C2=C(Cl)C(=O)N(c3ccc(Cl)c(Cl)c3)C2=O)CC1`: the IRF reporter was determined as 0.524 ± 0.016.

Take `CCC1(C)CC(CCN)(c2ccc(C)cc2)CCO1` (stereo not given): the IRF reporter came to 0.822 ± 0.048.

On to `Cc1ccc(NC(Nc2ccc(C)cc2)=C(C(Cl)=C(Cl)Cl)[N+](=O)[O-])cc1`, for which the IRF reporter stood at 0.264 ± 0.01.

Take `O=C(Nc1cc2c(cc1Cl)OCCO2)c1cc(Cl)ccc1O`: the IRF reporter came out at 1.08 ± 0.034.

As to `Cl.O=C1Cc2cc(CCN3CCN(c4nsc5ccccc45)CC3)c(Cl)cc2N1`, the IRF reporter came out at 0.646 ± 0.027.

Consider `O=S(=O)(c1ccc(F)cc1)N1CCC(c2nc3ccccc3[nH]2)CC1`, for which the IRF reporter worked out at 0.913 ± 0.033.

`COc1ccc(C=NNc2nc(-c3ccccc3)cc(-c3ccc(Br)cc3)n2)c(OC)c1`: the IRF reporter came to 0.96 ± 0.03.

Regarding `CCc1nc(N)nc(N)c1-c1ccc(Cl)cc1`, the IRF reporter was 0.941 ± 0.052.

As to `Cc1c(F)cc(C(=O)NC2CC2)cc1-c1ccc(C(=O)NCC(C)(C)C)cn1`, the IRF reporter was 1.1 ± 0.043.

Consider `COC(=O)C1=C(C)NC(C)=C(C(=O)OC)C1c1ccccc1[N+](=O)[O-]`, for which the IRF reporter amounted to 0.374 ± 0.017.

With `O=c1[nH]c(=O)n([C@H]2C[C@H](O)[C@@H](CO)O2)cc1I`, the IRF reporter was found to be 1.04 ± 0.068.

As to `O=[N+]([O-])c1ccc(C=Nc2sc3c(c2-c2nc4ccccc4s2)CCCC3)cc1`, the IRF reporter amounted to 0.94 ± 0.04.

With `COc1cc2nc(N3CCN(C(=O)C4COc5ccccc5O4)CC3)nc(N)c2cc1OC.CS(=O)(=O)O` (stereo not given), the IRF reporter is 0.273 ± 0.017.

As for `O=C(c1ccc(Cl)cc1)c1ccc(N2CCCCC2)c([N+](=O)[O-])c1`, the IRF reporter came to 0.957 ± 0.064.
